Measured values reported in ChEMBL document CHEMBL2218924, “A broad activity screen in support of a chemogenomic map for kinase signalling research and drug discovery” (Biochem J, 2013).

Experiments:
[1] = target: T1, Serine/threonine-protein kinase TBK1 (Homo sapiens) (UniProt Q9UHD2); conditions: at 10 µM
T1 sequence (whole entry): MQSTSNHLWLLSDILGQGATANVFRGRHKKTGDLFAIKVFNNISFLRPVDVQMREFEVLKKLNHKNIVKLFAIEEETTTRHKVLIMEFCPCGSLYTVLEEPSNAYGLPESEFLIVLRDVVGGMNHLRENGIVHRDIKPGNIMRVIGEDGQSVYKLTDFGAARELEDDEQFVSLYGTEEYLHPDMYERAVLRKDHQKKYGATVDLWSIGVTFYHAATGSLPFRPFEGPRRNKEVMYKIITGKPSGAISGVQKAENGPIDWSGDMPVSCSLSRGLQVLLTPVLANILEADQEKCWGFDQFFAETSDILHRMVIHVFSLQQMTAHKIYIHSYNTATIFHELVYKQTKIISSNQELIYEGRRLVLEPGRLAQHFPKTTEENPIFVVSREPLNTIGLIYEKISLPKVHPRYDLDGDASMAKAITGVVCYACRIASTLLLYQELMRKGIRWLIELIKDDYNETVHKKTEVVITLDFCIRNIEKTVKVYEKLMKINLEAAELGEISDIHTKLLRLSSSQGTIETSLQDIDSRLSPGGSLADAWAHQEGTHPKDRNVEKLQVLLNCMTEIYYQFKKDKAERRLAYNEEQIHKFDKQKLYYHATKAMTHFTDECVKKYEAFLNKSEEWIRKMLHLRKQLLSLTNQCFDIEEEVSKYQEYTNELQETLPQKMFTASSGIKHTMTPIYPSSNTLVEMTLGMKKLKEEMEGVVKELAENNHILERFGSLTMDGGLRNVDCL

[2] = target: T2, TGF-beta receptor type-1 (Homo sapiens) (UniProt P36897); conditions: at 1 µM
T2 sequence (whole entry): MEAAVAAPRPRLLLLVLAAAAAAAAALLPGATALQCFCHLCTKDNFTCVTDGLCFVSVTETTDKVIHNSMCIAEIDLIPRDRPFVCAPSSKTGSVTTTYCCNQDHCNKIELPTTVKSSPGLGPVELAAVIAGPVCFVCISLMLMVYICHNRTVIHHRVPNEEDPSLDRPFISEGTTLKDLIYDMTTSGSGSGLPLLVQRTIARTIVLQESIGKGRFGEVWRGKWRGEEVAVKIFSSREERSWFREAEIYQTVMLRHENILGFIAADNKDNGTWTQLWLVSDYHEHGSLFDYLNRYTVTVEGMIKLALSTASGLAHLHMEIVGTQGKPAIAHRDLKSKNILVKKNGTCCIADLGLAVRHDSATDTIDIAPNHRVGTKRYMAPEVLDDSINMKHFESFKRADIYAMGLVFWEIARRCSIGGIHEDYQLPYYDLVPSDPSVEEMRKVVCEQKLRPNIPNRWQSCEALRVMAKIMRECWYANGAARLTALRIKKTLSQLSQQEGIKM

[3] = target: T2, TGF-beta receptor type-1 (Homo sapiens); conditions: at 10 µM
[4] = target: Insulin-like growth factor 1 receptor (Homo sapiens) (UniProt P08069); conditions: at 1 µM
Insulin-like growth factor 1 receptor (Homo sapiens), sequence (P08069 31-736 limits assumed): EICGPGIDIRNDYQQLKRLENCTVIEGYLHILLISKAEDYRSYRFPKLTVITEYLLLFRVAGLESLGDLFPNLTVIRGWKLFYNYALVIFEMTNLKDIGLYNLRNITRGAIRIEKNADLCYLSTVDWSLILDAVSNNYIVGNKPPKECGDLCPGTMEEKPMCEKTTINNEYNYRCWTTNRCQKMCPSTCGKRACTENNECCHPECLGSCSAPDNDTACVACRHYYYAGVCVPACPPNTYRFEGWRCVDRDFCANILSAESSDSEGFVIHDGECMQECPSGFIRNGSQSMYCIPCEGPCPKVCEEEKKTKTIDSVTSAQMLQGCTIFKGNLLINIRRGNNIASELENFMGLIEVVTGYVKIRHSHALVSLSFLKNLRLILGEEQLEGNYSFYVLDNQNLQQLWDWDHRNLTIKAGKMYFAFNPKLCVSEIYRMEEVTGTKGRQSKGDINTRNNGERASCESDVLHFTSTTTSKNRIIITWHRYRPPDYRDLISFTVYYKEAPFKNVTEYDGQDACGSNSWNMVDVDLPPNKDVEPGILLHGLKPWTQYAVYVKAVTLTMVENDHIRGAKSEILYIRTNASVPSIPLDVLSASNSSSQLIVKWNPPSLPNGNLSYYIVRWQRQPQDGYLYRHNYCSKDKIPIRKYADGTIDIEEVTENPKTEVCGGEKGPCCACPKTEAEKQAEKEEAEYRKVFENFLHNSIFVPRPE
Insulin-like growth factor 1 receptor (Homo sapiens), sequence (P08069 741-1367 limits assumed): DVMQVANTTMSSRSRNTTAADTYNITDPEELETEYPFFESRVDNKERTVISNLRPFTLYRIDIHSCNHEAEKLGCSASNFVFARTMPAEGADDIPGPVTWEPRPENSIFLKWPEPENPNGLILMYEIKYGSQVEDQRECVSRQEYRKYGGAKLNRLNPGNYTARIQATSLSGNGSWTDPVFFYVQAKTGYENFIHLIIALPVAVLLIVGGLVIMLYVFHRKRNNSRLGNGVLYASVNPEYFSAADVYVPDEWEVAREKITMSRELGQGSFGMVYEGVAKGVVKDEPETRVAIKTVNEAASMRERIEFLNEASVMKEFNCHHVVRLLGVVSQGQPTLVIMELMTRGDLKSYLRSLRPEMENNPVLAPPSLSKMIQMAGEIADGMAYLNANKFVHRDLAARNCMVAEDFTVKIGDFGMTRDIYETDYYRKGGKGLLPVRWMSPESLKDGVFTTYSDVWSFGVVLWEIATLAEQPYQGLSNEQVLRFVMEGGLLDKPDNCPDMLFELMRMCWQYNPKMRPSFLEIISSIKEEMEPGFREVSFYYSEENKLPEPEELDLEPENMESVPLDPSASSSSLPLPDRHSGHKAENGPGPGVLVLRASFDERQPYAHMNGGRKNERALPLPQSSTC

[5] = target: Insulin-like growth factor 1 receptor (Homo sapiens) (UniProt P08069); conditions: at 10 µM
[6] = target: T3, Inhibitor of nuclear factor kappa-B kinase subunit alpha (Homo sapiens) (UniProt O15111); conditions: at 1 µM
T3 sequence (whole entry): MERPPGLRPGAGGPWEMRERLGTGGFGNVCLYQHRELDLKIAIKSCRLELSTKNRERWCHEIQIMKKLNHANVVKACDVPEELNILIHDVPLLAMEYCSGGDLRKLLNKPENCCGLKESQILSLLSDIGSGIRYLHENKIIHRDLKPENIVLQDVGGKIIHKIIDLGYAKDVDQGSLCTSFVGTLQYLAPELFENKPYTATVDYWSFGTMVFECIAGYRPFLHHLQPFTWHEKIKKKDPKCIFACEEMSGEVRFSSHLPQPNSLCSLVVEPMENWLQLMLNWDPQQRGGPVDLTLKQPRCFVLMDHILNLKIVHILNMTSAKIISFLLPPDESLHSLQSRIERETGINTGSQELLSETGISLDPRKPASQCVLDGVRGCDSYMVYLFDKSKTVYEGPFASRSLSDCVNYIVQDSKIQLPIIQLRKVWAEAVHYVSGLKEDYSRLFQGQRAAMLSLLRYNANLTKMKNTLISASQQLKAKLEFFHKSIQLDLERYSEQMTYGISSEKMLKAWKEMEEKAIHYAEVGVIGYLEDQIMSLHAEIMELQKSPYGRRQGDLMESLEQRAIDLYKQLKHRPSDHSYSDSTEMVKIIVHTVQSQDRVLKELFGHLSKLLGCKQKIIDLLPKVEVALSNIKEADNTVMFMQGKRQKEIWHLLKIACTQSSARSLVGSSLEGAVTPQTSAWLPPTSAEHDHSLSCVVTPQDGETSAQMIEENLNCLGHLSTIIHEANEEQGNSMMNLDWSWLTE

[7] = target: T3, Inhibitor of nuclear factor kappa-B kinase subunit alpha (Homo sapiens); conditions: at 10 µM
[8] = target: T4, Inhibitor of nuclear factor kappa-B kinase subunit beta (Homo sapiens) (UniProt O14920); conditions: at 10 µM
T4 sequence (whole entry): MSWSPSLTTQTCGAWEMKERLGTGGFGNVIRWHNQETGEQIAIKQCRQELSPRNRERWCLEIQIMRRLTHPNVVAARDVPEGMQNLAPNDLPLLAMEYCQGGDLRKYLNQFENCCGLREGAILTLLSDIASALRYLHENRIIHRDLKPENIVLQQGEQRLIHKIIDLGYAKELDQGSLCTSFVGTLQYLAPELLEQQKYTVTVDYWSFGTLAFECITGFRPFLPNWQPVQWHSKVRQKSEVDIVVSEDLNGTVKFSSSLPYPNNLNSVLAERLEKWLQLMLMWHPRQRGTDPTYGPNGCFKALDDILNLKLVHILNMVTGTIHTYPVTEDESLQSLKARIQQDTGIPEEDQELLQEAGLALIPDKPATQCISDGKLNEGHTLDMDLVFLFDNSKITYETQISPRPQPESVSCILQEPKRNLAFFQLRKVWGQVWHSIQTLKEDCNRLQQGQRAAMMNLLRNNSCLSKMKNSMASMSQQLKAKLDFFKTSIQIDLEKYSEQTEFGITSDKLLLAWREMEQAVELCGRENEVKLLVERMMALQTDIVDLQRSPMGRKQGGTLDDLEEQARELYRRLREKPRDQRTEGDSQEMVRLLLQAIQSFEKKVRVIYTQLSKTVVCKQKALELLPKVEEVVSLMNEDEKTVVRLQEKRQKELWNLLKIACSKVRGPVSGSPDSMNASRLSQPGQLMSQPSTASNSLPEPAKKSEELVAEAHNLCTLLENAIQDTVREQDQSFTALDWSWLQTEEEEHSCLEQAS

[9] = target: Insulin receptor (Homo sapiens) (UniProt P06213); conditions: at 1 µM
Insulin receptor (Homo sapiens), sequence (P06213 28-758 limits assumed): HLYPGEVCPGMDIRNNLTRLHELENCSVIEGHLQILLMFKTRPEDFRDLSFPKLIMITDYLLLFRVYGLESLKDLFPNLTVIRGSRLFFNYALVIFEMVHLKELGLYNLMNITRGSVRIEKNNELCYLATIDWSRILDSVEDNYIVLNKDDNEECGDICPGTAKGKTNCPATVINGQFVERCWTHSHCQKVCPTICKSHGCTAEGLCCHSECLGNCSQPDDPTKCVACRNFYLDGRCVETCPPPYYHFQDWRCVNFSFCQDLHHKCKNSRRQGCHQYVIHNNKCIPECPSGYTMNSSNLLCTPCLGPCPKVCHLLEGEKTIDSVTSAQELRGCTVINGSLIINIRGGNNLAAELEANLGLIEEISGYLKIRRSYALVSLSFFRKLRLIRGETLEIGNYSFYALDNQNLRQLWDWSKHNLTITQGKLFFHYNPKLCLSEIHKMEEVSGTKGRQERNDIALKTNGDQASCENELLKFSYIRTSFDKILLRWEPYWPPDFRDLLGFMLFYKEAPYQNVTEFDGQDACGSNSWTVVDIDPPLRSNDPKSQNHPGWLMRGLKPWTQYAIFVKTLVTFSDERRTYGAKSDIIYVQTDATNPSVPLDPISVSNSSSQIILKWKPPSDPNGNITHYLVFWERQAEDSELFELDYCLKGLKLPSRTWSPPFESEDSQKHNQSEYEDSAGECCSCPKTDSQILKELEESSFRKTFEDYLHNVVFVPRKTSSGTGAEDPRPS
Insulin receptor (Homo sapiens), sequence (P06213 763-1382 limits assumed): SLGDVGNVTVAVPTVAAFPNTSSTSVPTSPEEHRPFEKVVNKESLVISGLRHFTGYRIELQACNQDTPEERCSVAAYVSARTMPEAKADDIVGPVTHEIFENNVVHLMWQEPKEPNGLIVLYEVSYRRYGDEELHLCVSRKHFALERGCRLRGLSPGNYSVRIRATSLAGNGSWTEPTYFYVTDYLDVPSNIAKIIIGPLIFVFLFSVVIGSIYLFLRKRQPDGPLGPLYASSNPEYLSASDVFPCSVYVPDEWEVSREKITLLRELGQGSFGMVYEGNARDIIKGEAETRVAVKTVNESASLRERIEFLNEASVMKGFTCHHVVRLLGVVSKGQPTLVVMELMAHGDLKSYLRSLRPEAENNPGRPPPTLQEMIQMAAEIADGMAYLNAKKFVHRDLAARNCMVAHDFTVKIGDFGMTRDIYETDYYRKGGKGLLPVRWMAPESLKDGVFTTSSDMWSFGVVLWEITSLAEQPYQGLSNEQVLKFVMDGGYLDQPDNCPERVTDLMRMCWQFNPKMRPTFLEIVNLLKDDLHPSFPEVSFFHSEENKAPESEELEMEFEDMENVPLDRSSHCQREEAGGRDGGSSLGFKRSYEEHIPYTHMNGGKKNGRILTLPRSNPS

[10] = target: Insulin receptor (Homo sapiens) (UniProt P06213); conditions: at 10 µM
[11] = target: Insulin receptor (Homo sapiens) (UniProt P06213); conditions: at 1 µM; remark: listed apart in the source
[12] = target: Insulin receptor (Homo sapiens) (UniProt P06213); conditions: at 10 µM; remark: listed apart in the source
[13] = target: Interleukin-1 receptor-associated kinase 1 (Homo sapiens) (UniProt P51617); conditions: at 1 µM
Interleukin-1 receptor-associated kinase 1 (Homo sapiens), sequence (P51617 whole entry, looked up): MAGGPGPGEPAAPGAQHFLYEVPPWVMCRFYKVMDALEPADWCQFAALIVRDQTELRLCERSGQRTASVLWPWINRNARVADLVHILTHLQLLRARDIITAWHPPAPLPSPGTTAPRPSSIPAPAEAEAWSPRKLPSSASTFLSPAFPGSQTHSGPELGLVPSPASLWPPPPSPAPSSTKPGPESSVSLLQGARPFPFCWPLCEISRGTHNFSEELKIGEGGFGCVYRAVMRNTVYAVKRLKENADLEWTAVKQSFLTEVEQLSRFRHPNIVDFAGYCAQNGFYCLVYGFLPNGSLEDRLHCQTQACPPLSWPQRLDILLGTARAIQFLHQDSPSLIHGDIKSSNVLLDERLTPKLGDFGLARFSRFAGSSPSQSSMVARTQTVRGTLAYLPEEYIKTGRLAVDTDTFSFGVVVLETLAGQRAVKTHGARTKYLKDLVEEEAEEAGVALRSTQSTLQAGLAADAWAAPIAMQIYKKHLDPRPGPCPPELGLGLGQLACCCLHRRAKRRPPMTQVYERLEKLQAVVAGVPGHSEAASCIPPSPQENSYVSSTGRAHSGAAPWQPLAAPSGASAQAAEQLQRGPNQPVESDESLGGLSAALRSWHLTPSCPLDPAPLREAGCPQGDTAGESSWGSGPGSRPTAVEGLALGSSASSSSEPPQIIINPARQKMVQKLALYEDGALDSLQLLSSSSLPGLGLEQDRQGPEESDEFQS

[14] = target: T5, Interleukin-1 receptor-associated kinase 4 (Homo sapiens) (UniProt Q9NWZ3); conditions: at 1 µM
T5 sequence (whole entry): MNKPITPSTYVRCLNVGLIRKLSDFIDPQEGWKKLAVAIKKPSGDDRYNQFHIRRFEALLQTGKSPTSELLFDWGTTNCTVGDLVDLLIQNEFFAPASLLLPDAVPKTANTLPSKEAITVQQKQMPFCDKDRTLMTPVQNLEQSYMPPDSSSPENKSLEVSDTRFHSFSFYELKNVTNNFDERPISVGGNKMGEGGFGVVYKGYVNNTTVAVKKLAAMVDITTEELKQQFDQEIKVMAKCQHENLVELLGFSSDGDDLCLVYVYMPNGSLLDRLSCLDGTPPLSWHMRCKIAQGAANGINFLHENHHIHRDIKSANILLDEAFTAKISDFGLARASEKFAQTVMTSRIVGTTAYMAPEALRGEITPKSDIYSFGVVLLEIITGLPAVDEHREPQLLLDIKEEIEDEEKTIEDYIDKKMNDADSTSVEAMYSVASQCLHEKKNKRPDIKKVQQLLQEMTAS

[15] = target: T5, Interleukin-1 receptor-associated kinase 4 (Homo sapiens); conditions: at 10 µM
[16] = target: Insulin receptor-related protein (Homo sapiens) (UniProt P14616); conditions: at 1 µM
Insulin receptor-related protein (Homo sapiens), sequence (P14616 27-742 limits assumed): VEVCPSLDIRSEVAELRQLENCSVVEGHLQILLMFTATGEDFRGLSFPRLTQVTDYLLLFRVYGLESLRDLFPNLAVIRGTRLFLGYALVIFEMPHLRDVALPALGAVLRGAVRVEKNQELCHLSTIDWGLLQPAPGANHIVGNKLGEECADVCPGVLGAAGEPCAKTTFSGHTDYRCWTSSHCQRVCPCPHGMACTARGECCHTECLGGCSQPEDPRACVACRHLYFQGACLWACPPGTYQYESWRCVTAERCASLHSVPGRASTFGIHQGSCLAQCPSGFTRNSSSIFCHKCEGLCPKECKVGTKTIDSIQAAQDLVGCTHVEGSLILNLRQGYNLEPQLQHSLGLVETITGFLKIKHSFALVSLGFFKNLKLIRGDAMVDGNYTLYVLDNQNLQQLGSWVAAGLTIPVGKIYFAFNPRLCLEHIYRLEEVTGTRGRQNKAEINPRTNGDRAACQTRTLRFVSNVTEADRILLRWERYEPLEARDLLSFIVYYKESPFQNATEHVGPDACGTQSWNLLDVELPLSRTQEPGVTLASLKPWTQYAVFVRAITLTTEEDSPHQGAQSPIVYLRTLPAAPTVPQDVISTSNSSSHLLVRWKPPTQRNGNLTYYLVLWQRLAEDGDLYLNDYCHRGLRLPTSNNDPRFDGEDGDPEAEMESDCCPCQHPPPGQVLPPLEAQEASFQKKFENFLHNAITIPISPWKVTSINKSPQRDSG
Insulin receptor-related protein (Homo sapiens), sequence (P14616 747-1297 limits assumed): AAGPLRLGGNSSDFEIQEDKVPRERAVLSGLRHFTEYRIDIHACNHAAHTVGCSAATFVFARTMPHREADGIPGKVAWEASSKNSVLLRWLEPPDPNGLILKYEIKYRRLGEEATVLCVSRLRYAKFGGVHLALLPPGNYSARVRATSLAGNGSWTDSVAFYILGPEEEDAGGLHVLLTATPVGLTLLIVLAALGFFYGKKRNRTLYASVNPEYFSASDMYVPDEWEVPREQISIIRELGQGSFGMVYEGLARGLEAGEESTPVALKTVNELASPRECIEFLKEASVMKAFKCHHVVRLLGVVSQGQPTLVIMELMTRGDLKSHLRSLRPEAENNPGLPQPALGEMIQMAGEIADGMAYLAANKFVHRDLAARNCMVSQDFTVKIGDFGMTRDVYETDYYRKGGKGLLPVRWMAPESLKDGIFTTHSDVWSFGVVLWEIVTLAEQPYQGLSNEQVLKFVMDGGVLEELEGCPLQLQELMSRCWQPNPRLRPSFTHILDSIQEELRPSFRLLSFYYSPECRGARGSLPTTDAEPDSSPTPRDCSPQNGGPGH

[17] = target: Insulin receptor-related protein (Homo sapiens) (UniProt P14616); conditions: at 10 µM
[18] = target: T6, Tyrosine-protein kinase ITK/TSK (Homo sapiens) (UniProt Q08881); conditions: at 1 µM
T6 sequence (whole entry): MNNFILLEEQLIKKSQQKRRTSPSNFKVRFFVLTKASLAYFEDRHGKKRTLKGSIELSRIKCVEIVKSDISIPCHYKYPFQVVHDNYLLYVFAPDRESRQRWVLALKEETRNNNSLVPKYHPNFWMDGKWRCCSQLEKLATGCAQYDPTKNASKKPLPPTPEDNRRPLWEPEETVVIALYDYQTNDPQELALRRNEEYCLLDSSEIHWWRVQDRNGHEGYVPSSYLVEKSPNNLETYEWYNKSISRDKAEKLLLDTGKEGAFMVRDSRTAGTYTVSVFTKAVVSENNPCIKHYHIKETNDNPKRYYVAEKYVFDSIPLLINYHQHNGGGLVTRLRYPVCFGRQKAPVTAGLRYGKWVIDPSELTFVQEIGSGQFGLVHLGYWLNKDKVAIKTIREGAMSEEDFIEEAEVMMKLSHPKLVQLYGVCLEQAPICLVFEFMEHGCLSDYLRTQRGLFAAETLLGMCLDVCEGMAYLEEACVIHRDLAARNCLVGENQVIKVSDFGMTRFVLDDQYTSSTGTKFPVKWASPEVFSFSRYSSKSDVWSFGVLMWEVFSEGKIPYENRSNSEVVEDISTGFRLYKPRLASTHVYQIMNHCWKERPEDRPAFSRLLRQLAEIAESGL

Question: With `CCN1/C(=C/C(C)=O)Sc2ccc(OC)cc21` as the molecule, how does the residual activity [1] read?
Answer: Its residual activity is 51%.

Question: `O=C(CCCc1ccc(-c2ccccc2F)cc1)Nc1ccc(O)cc1` was tested. Which residual activity [1] did it give?
Answer: Its residual activity is 73%.

Question: And the residual activity [2]?
Answer: The residual activity was 108%.

Question: And the residual activity [3]?
Answer: Its residual activity is 112%.

Question: And the residual activity [4]?
Answer: Its residual activity is 100%.

Question: What about the residual activity [5] of the same molecule?
Answer: Its residual activity is 92%.

Question: What about the residual activity [6] of the same molecule?
Answer: Its residual activity is 101%.

Question: What about the residual activity [7] of the same molecule?
Answer: Its residual activity is 129%.

Question: And the residual activity [8]?
Answer: Its residual activity is 101%.

Question: What about the residual activity [9] of the same molecule?
Answer: Its residual activity is 112%.

Question: What about the residual activity [10] of the same molecule?
Answer: Its residual activity is 102%.

Question: And the residual activity [11]?
Answer: The residual activity was 97%.

Question: What about the residual activity [12] of the same molecule?
Answer: Its residual activity is 97%.

Question: And the residual activity [13]?
Answer: The residual activity was 78%.

Question: And the residual activity [14]?
Answer: The residual activity was 93%.

Question: And the residual activity [15]?
Answer: Its residual activity is 82%.

Question: And the residual activity [16]?
Answer: The residual activity was 88%.

Question: And the residual activity [17]?
Answer: The residual activity was 98%.

Question: What about the residual activity [18] of the same molecule?
Answer: The residual activity was 90%.
